Results from PubChem BioAssay (NCATS).
Records with an inconclusive call do not appear. Entries that show only a call come without a potency. Calls of active or inactive are those of the source. Calls come from the whole dose curve; as a rule, active = well fitted inhibition curve with a large enough effect; inconclusive = small, poorly fitted or top-dose-only effect; inactive = no such curve, though single readings can be large or run the other way.

Tests used:
[1] = test system: Zika virus NS2B-NS3 protease (unlinked complex); experiment: Primary screen GU Rhodamine qHTS for Zika virus inhibitors: Unlinked NS2B-NS3 protease assay (AID 1347159); details: Recombinant ZIKV NS2B-NS3 protease, Rhodamine110 substrate fluorescence; series mostly up to 107 µM; note: nearly all actives have a fitted effect of over 60% in size
In short: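 Noncovalent NS2B hydrophilic domain–NS3 protease domain complex (25 nM) preincubated 15 min at room temperature with compounds (up to 114 microM) in 10 mM Tris-HCl pH 8.0, 0.01% Tween 20; 1.5 microM Rhodamine110 substrate added, fluorescence change over 15 min fitted to Hill equation.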

[2] = test system: Zika virus NS2B-NS3 protease (linked construct); experiment: Primary screen NINDS Rhodamine qHTS for Zika virus inhibitors (AID 1347160); details: purified NS2B-NS3 protease, Rhodamine110 substrate fluorescence; series mostly up to 57.1 µM; note: nearly all actives have a fitted effect of over 55% in size
In short: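 Purified linked NS2B-NS3 protease (NS2B hydrophilic domain joined to NS3 protease by flexible linker), 25 nM in 10 mM Tris-HCl pH 8.0, 0.01% Tween 20. Compounds titrated, 15 min preincubation at room temperature; 1.5 microM Rhodamine110 substrate, FITC fluorescence change over 15 min.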

Compound | Potency [1] | Potency [2]
C=C(C)C1CCC(C)C12CC(O)C1(C)OC1C2OC(=O)C(N)CCC(=O)O (stereo not drawn) | inactive | inactive
O=C(NCC(O)CO)c1ccncc1Nc1ccc(I)cc1F (stereo not drawn) | inactive | inactive
C=C1CC23CC1CCC2C12OC(=O)C(C)(CCC1O)C2C3C(=O)O (stereo not drawn) | inactive | inactive
C=CC1C(OC2OC(CO)C(O)C(O)C2O)OC=C(C(=O)OC)C1CC1CC(=O)CC(CCc2ccc(O)cc2)O1 (stereo not drawn) | inactive | inactive
C=CC(=O)Nc1cccc(CN2C(=O)N(c3c(Cl)c(OC)cc(OC)c3Cl)Cc3cnc(NCCCCN(CC)CC)nc32)c1 | inactive | inactive
Cc1c(F)cc(C(=O)NC2CC2)cc1-c1c(F)cn2c(C(C)(C)C)nnc2c1F | inactive | inactive
CC1(C)C2CC(OC3OC(COC4OCC(O)(CO)C4O)C(O)C(O)C3O)C1(C)CC2O (stereo not drawn) | inactive | inactive
C=C1C(O)CC2C(C(=O)O)=COC(O[C@@H]3O[C@H](COC(=O)/C=C/c4ccc(O)cc4)[C@@H](O)[C@H](O)[C@H]3O)C12 (stereo partly drawn) | inactive | inactive
CC(=O)OC1C[C@]2(C)C(O)CC(C)=C[C@H](OC(=O)c3ccc(O)cc3)C2[C@]1(O)C(C)C (stereo partly drawn) | inactive | inactive
